Compound activity: PubChem, several laboratories
WT yeast gro inh: growth inhibition of WT yeast, mitochondrial fusion screen; mitochondrial fusion phenotypic screen, WT strain; inhibition, % at 10 µM; 190,000 compounds, 2.1% hits; in the data active = inhibition above about 58%; tested in S. cerevisiae
Cl transport mod: modulates chloride dependent transport by human KCC2 | Q9H2X9 | AID 1456 | 190,000 compounds, 2.2% hits | KCC2 cells, thallium flux FluoZin-2 fluorescence | B-score of Tl+ flux slope (higher = more flux/activation; lower = inhibition) at 10 µM;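 active = thallium flux slope and its plate-corrected score both differing from the plate sample mean at a set confidence after two filtering rounds, in either direction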;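 note: slope of fluorescence scaled to starting intensity during 10 to 20 s after thallium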
ROMK mod: human ROMK K+ channel modulation, primary screen; P48048; Tet-inducible ROMK, thallium flux fluorescence; actives lie on both sides; B-score at 10 µM; 130,000 compounds, 2% hits;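 active = signal ratio slope over the read window, or its plate-corrected B-score, at least 3 SD from the plate mean, either direction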;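 note: B-score of the F/F0 ratio slope over 7 to 12 s after thallium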
m-calpain inh: calpain II (pig) inhibition. purified calpain II, fluorogenic peptide substrate, 30 min. inhibition, % at 16 µM. 220,000 compounds, 0.37% hits;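 active = inhibition above about 50%, limit read from the data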
Lmaj promast: Leishmania major promastigote growth inhibition. 200,000 compounds, 9% hits. inhibition, % at 10 µM. Leishmania major promastigotes, resazurin fluorescence viability; in the data active = inhibition above about 50%;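 note: promastigotes grown with compound for 44 hours at 28 °C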
* = called active by the depositor; · = no result given. Compounds with a hit are over-represented: about 12% of the library has one in this group of screens.

SMILES	WT yeast gro inh	Cl transport mod	ROMK mod	m-calpain inh	Lmaj promast
CN(C)CCCOC(=O)c1sc2ccccc2c1Cl	10	-1.1	·	-34	59*
O=C(NC1CCCC1)c1cnn2c(C(F)(F)F)cc(-c3ccc4c(c3)OCO4)nc12	-38	0.072	·	-57	2
O=C(NCC1CCCO1)C1c2ccccc2C(=O)N1C1CCCCCC1 (stereo not drawn)	-10	0.35	·	-15	-4
Cc1cc(C)c(OCC(=O)Nc2ccc3c(c2)OCO3)cc1C	3	0.1	·	27	80*
CCOC(=O)Cc1nnc(NC(=O)C(CC)Sc2nnc3c4ccccc4n(C)c3n2)s1 (stereo not drawn)	-17	0.39	·	-66	-10
COc1ccccc1NS(=O)(=O)c1cc(NC(=O)CCNC(C)=O)ccc1C	1	0.56	-0.082	-20	-7
COc1ccc(NS(=O)(=O)c2cccc(C(=O)N/N=C/c3cccs3)c2)cc1	0	-0.089	·	-15	53*
Cc1ccccc1NC(=S)N(Cc1cccnc1)Cc1ccco1	-8	-0.0054	0.0036	-1	97*
CCOC(=O)CON1C(=O)C(=O)N(OCC(=O)OCC)[C@H]2CCCC[C@H]21	·	-0.2	0.049	7	·
N#C/C(=C\c1ccc(N2CCOCC2)o1)c1ccccc1	2	-0.62	·	13	18
CC(=O)c1c(O)cc(C)n(-c2ccc(F)cc2)c1=O	-5	-0.011	-0.7	3	-3
O=C1OC2(O)C3C4C=CC(C4)C3C(=O)N2c2ccccc21 (stereo not drawn)	·	-0.22	-0.54	-22	·
O=C(Nc1ccc(N2CCOCC2)nc1)c1ccccc1Cl	·	·	·	1	·
CCOc1ccc(/C=C/c2c([N+](=O)[O-])c(=O)n(C)c(=O)n2C)cc1	-12	-0.0079	-1	7	65*
C=CCc1ccc(OCCCCN2CC(C)CC(C)C2)c(OC)c1 (stereo not drawn)	20	0.1	-0.93	3	96*
COc1ccc(CC2(CO)CCN(Cc3ccc(OC(F)(F)F)cc3)CC2)cc1	20	·	-0.55	-4	78*
COc1ccc(-n2cc(-c3ccccc3)[n+]3c2CCCCC3)cc1	-8	-0.043	-2	-9	100*
CN(C)S(=O)(=O)c1ccc(C(=O)Nc2nnc(-c3ccc4c(c3)CCCC4)o2)cc1	68*	8.1*	·	-204	98*
O=C(N/N=C/c1ccc([N+](=O)[O-])o1)c1ccncc1	·	0.5	·	23	·
CCn1c(CSc2n[nH]c(N)n2)nc2cc(C(=O)O)ccc21	-12	-0.46	-1.9	4	7
Cc1ccc([N+](=O)[O-])c(OCCN2CCC(Cc3ccccc3)CC2)c1	-9	-2.3	-0.26	-1	94*
CN(C)CCCN=Cc1c(O)n(Cc2ccccc2)c(=O)c2ccccc12	·	·	·	2	92*
CCOC(=O)N1CCC(N2CCCC(CO)(Cc3cccc(Cl)c3)C2)CC1 (stereo not drawn)	25	·	-1.1	-34	87*
CCOc1ccccc1OCCOCCN1CC(C)OC(C)C1 (stereo not drawn)	2	·	·	-8	63*
Nc1c(C(O)(C(F)(F)F)C(F)(F)F)ccc2ccccc12	0	0.63	·	-131	100*
SMILES	WT yeast gro inh	Cl transport mod	ROMK mod	m-calpain inh	Lmaj promast
COc1cccc(C2C3=C(N=c4s/c(=C\c5ccccc5O)c(=O)n42)c2ccccc2CC3)c1OC (stereo not drawn)	10	0.9	0.37	-35	13
CCNc1c2c(nc3ccccc13)CC(C)(C)CC2=O	-4	-0.3	-0.36	-12	58*
O=[N+]([O-])c1ccccc1OCCCNCc1ccccc1	4	0.13	0.61	19	98*
COc1ccccc1NS(=O)(=O)c1cc(NC(=O)c2ccco2)ccc1N1CCOCC1	9	0.66	-0.82	0	100*
O=C(/C=C/c1ccccc1)N1CCN(c2ccc([N+](=O)[O-])c(N3CCOCC3)c2)CC1	9	·	·	-2	5
COc1ccc(/C=N/NC(=O)CSc2ccccc2)cc1OC	19	-0.085	0.15	27	-6
CCOc1ccc(C(=O)N/N=C/c2c(C)[nH]c(=O)[nH]c2=O)cc1	·	-0.37	0.33	-27	·
CCN(c1ccccc1)S(=O)(=O)c1ccc(Cl)c(C(=O)OCC(=O)NC(=O)C(C)C)c1	-13	-0.29	-1.3	28	1
O=C(CCNc1ccc(F)c(Cl)c1)c1ccco1	25	·	-0.51	24	96*
O=C(COC(=O)CC1CC2CCC1C2)Nc1ccc(F)cc1 (stereo not drawn)	9	0.27	0.27	12	-9
Cn1c(N)c(C(=O)c2ccccc2)c(=O)n(C)c1=O	24	-1.1	-0.0036	-15	5
